# PNC inhibitor – perinucleolar compartment assembly inhibition | PC3M PTB-GFP, PNC prevalence imaging, 16 h; stronger effect = lower value | AID 2417 | hit rate 3.1% among 140,000 | activity change (PNC), negative = inhibition, % at 10 µM;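 active = readout at or below -70, meaning at least 70% loss of cells showing the perinucleolar compartment, a nuclear body marking cancer cells; inconclusive = readout between -30 and a set limit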;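 note: plate controls were DMSO wells for no effect and camptothecin positive control wells for full effect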
#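 Compounds are pinned in duplicate onto adhered PC3M cells stably expressing GFP-tagged PTB and incubated 16 h at 37 C. Cells are then fixed, nuclei stained with Hoechst, and PNC-positive cells counted.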
# Tau fluor cs – counter-screen for tau fibril formation inhibitors; tau K18 P301L Alexa594 fluorescence, heparin fibrillization; Potency, µM (titrated, usually from 57.7 µM), for the others: at the top dose activity change, negative = decrease; hit rate 0.93% among 280,000; AID 1463; note: potency is the fitted concentration of half-maximal effect; nearly all actives have a fitted effect of over 55% in size
#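 Human tau K18 P301L (15 uM unlabeled, 0.24 uM Alexa 594-labeled) in 100 mM sodium acetate pH 7 with 20 uM heparin, 6 hr at 37 C. ThT 30 uM added, 1 hr ambient; Alexa 594 FP and total fluorescence read at 555/632 nm.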
# TRb SRC2 PPI – disrupts binding of human TR beta to SRC2; hit rate 0.065% among 280,000; Potency, µM (titrated, usually from 106 µM), inactives show at the highest dose activity change, negative = inhibition, most hits filed as inhibitors; TRbeta-SRC2 peptide binding, fluorescence polarization; receptor liganded with 1 µM T3; P10828;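 note: potency is the fitted concentration of half-maximal effect; plate controls were bound peptide for no effect and peptide without receptor for full effect; nearly all actives have a fitted effect of over 50% in size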
#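 Fluorescence polarization of 20 nM Texas Red SRC2 peptide (20-aa NR interaction domain) bound to 0.6 uM human TRb ligand-binding domain, with 1 uM T3, after 5 hr at ambient temperature; inhibition seen as decreased polarization.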
# Tau fibril ThT – tau fibrillization inhibition (ThT binding). P10636. recombinant tau K18 P301L (four-repeat tau fragment), heparin-induced fibrillization, ThT fluorescence. Potency, µM (series often up to 57.4 µM), for the others: at the top dose activity, negative = inhibition, usual class: inhibitors. hit rate 2.1% among 270,000. AID 1460; note: potency is the fitted concentration of half-maximal effect; nearly all actives have a fitted effect of over 55% in size
# Target sequence (P10636 561-689 P618L limits assumed): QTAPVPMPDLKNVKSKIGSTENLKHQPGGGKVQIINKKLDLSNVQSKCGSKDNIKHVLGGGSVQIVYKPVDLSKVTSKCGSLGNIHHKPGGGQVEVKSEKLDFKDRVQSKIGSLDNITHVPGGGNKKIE
#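 Heparin-induced (20 uM) aggregation of recombinant human K18 P301L tau, 15 uM unlabeled with 0.24 uM labeled, pH 7 acetate buffer, 6 hr at 37 C with compound. Fibrils quantified by 30 uM ThT fluorescence after 1 hr ambient incubation.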
# TR SRC2 fluor cs – alters Texas Red total fluorescence, flagging assay interference. TRb/SRC2 Texas Red total fluorescence interference. Potency, µM (highest dose often 106 µM), inactives show top-dose fluorescence change, negative = quenching. hit rate 0.29% among 280,000; active = well fitted curve in either direction with a large enough effect; inconclusive = small, poorly fitted or top-dose-only effect; note: potency is the fitted concentration of half-maximal effect
#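 Human TRb ligand-binding domain at 0.6 uM with 20 nM Texas Red SRC2 peptide in Tris buffer containing 1 uM T3 and 5% DMSO, incubated with compound 5 h at ambient temperature. Total fluorescence (555/632 nm) calculated as parallel + 2 × perpendicular.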
# Tau fibril FP – tau fibrillization inhibition (FP). K18 P301L tau heparin fibrillization, Alexa594 FP, 6 h. Potency, µM (series often up to 57.7 µM), without a hit: at the top dose activity, negative = inhibition, hits mostly inhibitors. hit rate 0.39% among 280,000; note: potency is the fitted concentration of half-maximal effect; nearly all actives have a fitted effect of over 55% in size
#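 Human tau K18 […] P301L fragment, 15 uM unlabeled plus 0.24 uM Alexa 594-labeled tau (final), with compound and 20 uM heparin in 100 mM sodium acetate pH 7; 6 hr at 37 C, then Alexa 594 FP read.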
# * marks the source's active call; other numbers are inactive results; ? = inconclusive; . = no result shown; [ ] = another dose, or the depositor's remark. An excerpt weighted towards active compounds, which were near 4.6% of everything screened. Unless noted, calls come from the whole dose curve; as a rule, active = well fitted curve in the direction sought with a large enough effect; inconclusive = small, poorly fitted or top-dose-only effect, or another doubt; inactive = no such curve, though single readings can be large; an effect the other way counts as inactive or inconclusive. Unless noted, % is set by controls: 0 for no effect and ±100 for the full control effect.
SMILES,PNC inhibitor,Tau fluor cs,TRb SRC2 PPI,Tau fibril ThT,TR SRC2 fluor cs,Tau fibril FP
Cc1nn(-c2ccccc2)c(Cl)c1C(=O)Nc1nnc(C2CCCCC2)s1,?,-2%,3%,?,-1%,8%
CCOC(=O)c1ccc(Nc2c(OCC)c(=O)c2=O)cc1,.,18µM*[quencher],-8%,.,-3%,-5%
COC(=O)C(NC(C)=O)(Nc1cccc(C)n1)C(F)(F)F (stereo not drawn),.,-14%,-5%,-13%,-3%,-6%
Cc1ccc(C)c(/C=C/C(=O)c2ccccc(=O)c2O)c1,4,?,-3%,22µM*,-1%,?
COc1ccc(Nc2cc(C(=O)NCCCN(C)Cc3ccccc3)c3ccccc3n2)cc1OC,.,28µM*[quencher],1%,?,-3%,?
CCOC(=O)C1=NOC(Cn2cc(C#N)c(=O)n(C)c2=O)C1 (stereo not drawn),.,13%,1%,6%,-2%,6%
C/C(=N\NC(=O)c1ccc(NS(=O)(=O)c2cccs2)cc1)c1ccc(Cl)cc1,-89*,-2%,5%,-5%,-4%,3%
CC(=O)NC1C(=O)N=C(SCC(=O)NCc2ccccc2)NC1=O (stereo not drawn),-100*,-3%,-13%,-9%,-5%,1%
C=CCSC1=N/C(=C\c2sccc2C)C(=O)S1,-5,-16%,-8%,?,-1%,-6%
CN1CCN(C(=S)c2ccc(-c3cccc(Cl)c3Cl)o2)CC1,31,-21%,-3%,14µM*,0%,2%
O=C1CC(SC(=NCc2ccc3c(c2)OCO3)Nc2ccccc2)C(=O)N1 (stereo not drawn),-115*,-27%,-7%,-17%,-2%,?
COc1cc2c(C#N)c(N3CCCCC3)nc(N)c2c(N)n1,-19,?,2%,?,0%,9%
CC(C)(C)c1nnc2sc(SCC(=O)c3ccc4c(c3)OCCO4)nn2c1=O,.,-7%,2%,?,-1%,9%
COc1ccc(NS(=O)(=O)c2cc([N+](=O)[O-])ccc2N/N=C\c2c(C)[nH]c3ccccc23)cc1,-18,3.2µM*[quencher],1%,2.5µM*,0%,6%
CC1=NC(=O)C(N=Nc2cccc(O)c2)N1c1ccccc1 (stereo not drawn),26,?,-1%,5µM*,-7%,-4%
Cc1ccccc1OCC(=O)Nc1ccc(S(=O)(=O)Nc2ncccn2)cc1,.,0%,-8%,-7%,10000µM*[quencher],-6%
Cc1cc(N2CCC(C)CC2)nc2ccc(NC(=O)/C=C/c3cccc(Cl)c3)cc12,.,14µM*[quencher],17%,6.3µM*,9%,24%
COCC1CCN(Cc2cn[nH]c2-c2ccc(OC)c(F)c2)C1 (stereo not drawn),.,-17%,-4%,-14%,-1%,-10%
CC1=NOC2(C1)N(C)c1ccccc1C2(C)C (stereo not drawn),-15,7%,-14%,9%,2%,-3%
CCNc1ccc(Br)cc(C(=O)/C=C/c2ccc(Cl)cc2Cl)c1=O,-100*,-29%,-3%,16µM*,-2%,-15%
COC(=O)N1N=C(c2ccccc2)CC1(O)C(F)(F)F (stereo not drawn),48,7%,7%,3%,0%,-2%
N=C1c2ccccc2CN1c1ccc(N2CCOCC2)c(S(=O)(=O)Nc2ccc(Cl)cc2)c1,.,-26%,-4%,32µM*,2%,?
CCOc1ccc(-c2nc(CSCC(=O)NCCc3ccccc3)c(C)o2)cc1,.,-5%,1%,?,0%,6%
CC(C)N=c1scc(-c2cccs2)n1/N=C/c1ccc(O)c(O)c1O,?,20µM*[quencher],4%,16µM*,0%,?
COc1ccc(N2C(=O)CC(Sc3ccccc3C(=O)O)C2=O)c([N+](=O)[O-])c1 (stereo not drawn),.,?,0%,14µM*,-8%,-8%
CC(=O)N1CCN(c2ccc(Nc3nc(C)nc4c3oc3ccccc34)cc2)CC1,?,?,-1%,8.9µM*,-12%,2%

# Screening data (PubChem BioAssay)
